Only a selection was taken, and hits are over-represented in it overall.
Methyltransferases – Primary Screen for Target Class Profiling of Small Molecule Inhibitors of Methyltransferases; purified enzyme, MTase-Glo SAH luminescence; active compounds read low; calls only at 40 µM; 3.9% of 25,000 active; call rule not given here
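Each enzyme was assayed with SAM and its substrate. SAH formation detected by MTase-Glo luminescence; single-point 40 uM screen[…].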
MTase-Glo ctr – detection enzyme interference, methyltransferase counter-screen. shares compounds with Methyltransferases. MTase-Glo coupled enzymes, SAH conversion luminescence, no MTase. Potency, µM (titrated, usually from 57.3 µM), most hits filed as inhibitors. 6% of 180 active. AID 1745851; active = well fitted inhibition curve with a large enough effect; inconclusive = small, poorly fitted or top-dose-only effect
Of the large screens only hits and unclear results are named; the others gave an inactive call (follow-up assays come after a bar, where shown).

CN(N=O)c1ccc(O)c(O)c1	Methyltransferases active
CC(C)(C)[C@]1(O)C[C@@H]2OC(=O)C[C@@]23C(=O)O[C@@H]2OC(=O)[C@@H](O)[C@]213	none
Cc1nc(-c2ccccc2)cc([C@H]2CN3CC[C@H]2C[C@@H]3CNS(C)(=O)=O)n1	none
CN(CCc1ccccn1)C[C@H]1CN2CC[C@H]1C[C@@H]2CNC(=O)c1ccco1	none
COC(=O)C12C(=O)C(C)(O)C(=O)C1(C)C(C)=CC1C34CCC(OC3=O)C(C)(C)C4CCC12C (centres undefined)	none
COc1ccc(OC)c(NC(=O)N2Cc3ccccc3-n3cccc3C2c2cccs2)c1 (centres undefined)	none
Cn1nc(-c2ccc(F)cc2)cc1[C@H]1CN2CC[C@H]1C[C@@H]2CNC(=O)c1cccs1	none
CCOC(=O)CNC(=O)N1Cc2ccccc2-n2cccc2C1c1ccc(SC)cc1 (centres undefined)	none
CC(C)CCNC(=O)N1Cc2ccccc2-n2cccc2C1c1cccc(Cl)c1 (centres undefined)	none
NC(=O)c1ccc(N2CC3CCC(C2)N3CC(F)(F)F)nn1	Methyltransferases active | MTase-Glo ctr inactive
COc1cc(CCNCc2ccccc2O)c(OC)cc1C#N	none
Cc1ccc(C2c3cccn3-c3ccccc3CN2C(=O)NC2CCCC2)cc1 (centres undefined)	none
CCOc1ccc(C2c3cccn3-c3ccccc3CN2C(=O)Nc2ccc(OC)cc2OC)cc1 (centres undefined)	none
CCCN(CCC)C1CCc2cccc(O)c2C1 (centres undefined)	none
O=C(Nc1cc(F)ccc1F)N1Cc2ccccc2-n2cccc2C1c1cccs1 (centres undefined)	none
CC1C/C=C/C(O)C(O)CC/C=C/c2cc(O)cc(O)c2C(=O)O1 (centres undefined)	none
CCOc1ccc(C2c3cccn3-c3ccccc3CN2C(=O)NCc2ccccc2)cc1 (centres undefined)	none
CC1c2cccn2-c2ccccc2CN1C(=O)Nc1ccc(Cl)cc1 (centres undefined)	none
CC(=O)c1cccc(NC(=O)NC[C@H]2C[C@@H]3CCN2C[C@@H]3c2cc(-c3ccc(F)cc3)nc(C)n2)c1	Methyltransferases active | MTase-Glo ctr inconclusive
CN(CCc1ccccn1)C[C@H]1CN2CC[C@H]1C[C@@H]2CNC(=O)Nc1ccsc1	Methyltransferases active | MTase-Glo ctr inactive
COc1ccc(NC(=O)N2Cc3ccccc3-n3cccc3C2c2cccs2)cc1 (centres undefined)	none
Cc1cccc(NC(=O)N2Cc3ccccc3-n3cccc3C2C(C)C)c1 (centres undefined)	none
CC1CCCCCC(=O)c2c(O)cc(O)cc2CC(=O)O1 (centres undefined)	none
CC(C)NC(=O)NC[C@H]1C[C@@H]2CCN1C[C@@H]2CN1CCC(Cc2ccccc2)CC1	none
COc1ccc(-c2cc([C@H]3CN4CC[C@H]3C[C@@H]4CN)nc(C)n2)cc1OC	Methyltransferases active | MTase-Glo ctr inactive

Assay outcomes as filed in PubChem BioAssay.
